# In the library only some 4.1% were active in any assay of this set; here they are far more common.
# Peg3 prom inh: Peg3 promoter activity inhibition; HeLa PEG-Prom luciferase reporter, luminescence, overnight; inhibition, % at 20 µM; hit rate 1.7% among 360,000; AID 588405;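 active = inhibition of at least 50% at 20 µM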
# MITF TRPM1 inh: inhibitors of MITF-driven TRPM1 promoter in melanoma cells | SK-MEL-5 TRPM1 promoter luciferase, 24 h | inhibition, % at 12.5 µM | hit rate 0.83% among 330,000 | AID 488899;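 active = mean inhibition across replicates of 60% or more, whatever share of single replicates reaches that level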
# Shn3 3UTR inh: inhibitors of Schnurri-3 3'UTR reporter in osteoblasts; Clone20 osteoblast Shn3 3'UTR firefly luciferase, 24 h; inhibition, % at 12.5 µM; hit rate 0.52% among 360,000;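 active = mean inhibition of at least 75% with every replicate also reaching 75%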;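 also: 0% = median of neutral control wells and 100% = pilot-screen positive control compound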
# LMP1 NFkB inh: reduces LMP1-driven NF-kappaB luciferase signal; LMP1-induced NF-kappaB luciferase reporter cells, luminescence; inhibition, % at 12.5 µM; hit rate 0.69% among 350,000; AID 504558; in the data active = inhibition above about 41%;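 also: 0% = neutral control wells and 100% = reference inhibitor control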
# TWEAK Fn14 block: blocks TWEAK-Fn14 interaction in a reporter cell assay | inhibition, % at 10 µM | hit rate 2% among 360,000 | TWEAK-stimulated Fn14 reporter cells, luciferase luminescence, 8 h; in the data active = inhibition above about 50%
# TROY NFkB inh: inhibitors of TROY-dependent NF-kB signaling | Q293 LMP1-TROYcd NF-kB luciferase reporter, 4 h | inhibition, % at 10 µM | hit rate 0.98% among 360,000 | AID 1347056;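 active = compounds whose plate-normalised and pattern-corrected inhibition of the luciferase reporter signal at the single screening dose is 50% or more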
# The depositor's hits bear a star; x = not tested or not shown.
SMILES,Peg3 prom inh,MITF TRPM1 inh,Shn3 3UTR inh,LMP1 NFkB inh,TWEAK Fn14 block,TROY NFkB inh
O=c1[nH]c2ccccc2n1C1CCN(C(CCc2ccccc2)c2nnnn2C2CCCC2)CC1 (configuration not stated),87*,x,48,x,51*,53*
O=C1NC(=O)N(C2CCCCC2)C(=O)C1C1c2ccccc2C(=O)N1Cc1ccccc1 (configuration not stated),-2,12,30,78*,-1,7
CCN(CC)C(=O)c1ccc(NC(=O)CNC(C)c2cccc3ccccc23)cc1 (configuration not stated),28,11,17,5,20,11
CN1CCCN(C(=O)COc2ccc(F)cc2F)CC1,-5,5,13,2,-2,-39
CCOC(=O)[C@]12Cc3cc(OC)ccc3[C@H]1N(C(C)C)C(=O)c1cc(OC)ccc12,x,x,x,x,-8,52*
C#C[C@]1(O)CC[C@H]2[C@@H]3CCC4=CC(=O)CC[C@]4(C)[C@H]3CC[C@@]21C,3,-11,6,81*,-11,6
CN(C)C(=O)Oc1ccc(OCc2nc3ccccc3[nH]2)cc1,17,3,15,31,68*,24
CCOC(=O)[C@]12Cc3cc(OC)ccc3[C@H]1N(C1CCCCC1)C(=O)c1ccccc12,x,x,x,x,66*,48
COc1ccc(-c2cc(=Nc3cccc(C(=O)O)c3)c3cc(C)ccc3o2)cc1,-329,-71,10,-5,58*,21
COC(=O)c1ccc(N2C(=O)CC(N3CCC(n4c(=O)[nH]c5ccccc54)CC3)C2=O)cc1 (configuration not stated),2,6,6,-4,-8,-1
CNC(=O)O/N=C(\C)Cc1nnn(-c2cc(C)on2)n1,12,0,9,1,21,73*
CN(C)C(CNC(=O)Cc1c(Cl)cccc1Cl)c1ccccc1 (configuration not stated),2,-7,5,3,1,-23
CCC(C)N1Cc2ccccc2C1=N (configuration not stated),15,-7,-13,-5,1,9
CCOC(=O)[C@]12Cc3cc(Cl)ccc3[C@H]1N(C1CCCCC1)C(=O)c1ccccc12,x,x,x,x,90*,57*
C[C@@H]1O[C@@H](O[C@H]2C[C@@H](O)[C@]3(CO)[C@H]4[C@H](O)C[C@]5(C)[C@@H](C6=CC(=O)OC6)CC[C@]5(O)[C@@H]4CC[C@]3(O)C2)[C@H](O)[C@H](O)[C@H]1O,103*,70*,5,80*,85*,49
COC(=O)C[C@]1(C(=O)OC)CN(C#N)N(c2ccc(Cl)cc2)C12c1ccccc1-c1ccccc12,103*,96*,97*,90*,96*,89*
O=C1NC(=O)C(=Cc2cccs2)C(=O)N1,16,5,28,4,-22,14
N[C@@H](Cc1ccc(N(CCCl)CCCl)cc1)C(=O)O,1,-7,30,50*,-42,-9
O=C(CCC(=O)N1C[C@H]2C[C@@H](C1)c1cccc(=O)n1C2)NCc1ccccc1,-3,4,2,-4,22,7
O=C1NC2C(O)C(O)C(O)C(O)C2c2cc3c(c(O)c21)OCO3 (configuration not stated),99*,72*,87*,92*,99*,81*
C/C=C1/CN2[C@@H]3C4CO[C@@H]3c3c([nH]c5cc(OC)ccc35)[C@@H]2CC14 (some centres not stated),-6,-2,-9,-1,-13,-10
Cc1ccc(S(=O)(=O)CC(=O)c2cc(C)c(OC(=O)N(C)C)c(C)c2)cc1,-19,3,-6,-6,-1,-12
COc1ccc2c3c1OC1C(=O)CC[C@@]4(O)[C@@H](C2)N(C)CC[C@]314 (some centres not stated),50*,18,-5,-12,0,-16
O=C1NC(=O)N(Cc2ccccc2)C(=O)/C1=C\c1ccco1,17,35,24,7,14,-9
O=c1[nH]c(=S)n(-c2ccccc2Cl)c(O)c1C=NCCN1CCNCC1,14,14,-4,-2,21,0
SMILES,Peg3 prom inh,MITF TRPM1 inh,Shn3 3UTR inh,LMP1 NFkB inh,TWEAK Fn14 block,TROY NFkB inh
Cc1nc2ccccc2c(=O)n1-c1cc([N+](=O)[O-])cc([N+](=O)[O-])c1,3,45,10,4,-21,5
CCOC(=O)[C@]12Cc3cc4ccccc4cc3[C@H]1N(Cc1ccccc1)C(=O)c1cc(OC)ccc12,x,x,x,x,56*,41
O=c1cccc2n1CC1CC2CN(CC(O)CN2CC3CC(C2)c2cccc(=O)n2C3)C1 (configuration not stated),-7,3,-15,-23,9,1
Cc1ccc2c(c1)C1C[N+](C)(CC(=O)c3ccc(Cl)cc3Cl)CCC1N2C(=O)c1ccc(F)cc1 (configuration not stated),-167,-46,-27,-8,-8,-36
CCOC(=O)[C@]12Cc3cc(Cl)ccc3[C@H]1N(Cc1ccccc1)C(=O)c1cc(OC)ccc12,x,x,x,x,52*,29
Cc1cc(C(=O)CS(=O)(=O)c2ccccc2)cc(C)c1OC(=O)N(C)C,-185,-44,-37,-15,30,60*
O=c1[nH]c2ccccc2n1C1CCN(C(c2ccccc2)c2nnnn2-c2ccc3c(c2)OCCO3)CC1 (configuration not stated),68*,x,73,x,52*,30
O=C1NCN(c2ccccc2)C12CCN(C(c1ccccc1)c1nnnn1C1CCCC1)CC2 (configuration not stated),10,x,0,x,7,1
CCOC(=O)[C@]12Cc3cc(OC)c(OC)cc3[C@H]1N(Cc1ccccc1)C(=O)c1ccccc12,29,-6,1,15,1,-3
N#CC1c2ccccc2-n2nncc2CN1Cc1cc(Cl)cc(Cl)c1 (configuration not stated),96*,97*,81,62*,107*,91*
O=C(CSC1c2ccccc2-c2ccccc21)N/N=C/c1ccc(C(=O)O)cc1,9,17,11,4,-5,1
CCOC(=O)c1c(C)n(Cc2ccc3c(c2)OCO3)c2ccc(O)cc12,-127,-32,-13,-9,13,-1
CCOC(=O)C(c1c(O)c2ccccc2oc1=O)c1c(O)c2ccccc2oc1=O,2,x,5,x,-3,-3
CC1CC(C)CN(C(=O)COC(=O)c2cn(C)c3ccccc23)C1 (configuration not stated),13,-1,7,3,17,-8
CCc1cc2c(cc1-c1csc(C/C(N)=N/O)n1)C(C)(C)CCC2(C)C,22,x,-13,-16,4,-18
Cn1cnnc1Sc1cc(N2CCNCC2)ccc1[N+](=O)[O-],3,-3,-6,1,4,8
O=C1NC(=O)N(c2ccccc2)C(=O)/C1=C\C=C\c1ccccc1,61*,74*,61,-38,67*,-24
CC(=O)c1cc(C(C)=O)c(C)[n+](C)c1C,9,2,-5,-2,-3,4

# Screening data from PubChem.
